This note sets out measurements from paper PMC12820563, “FoxP3 forms a head-to-head dimer in vivo and stabilizes its multimerization on adjacent microsatellites”.

The full ranking holds about 16,000 sequences; the median of “rpm ratio (pull-down/input)” is about 0.5, and the highest 2% start at about 5.5. The entries come from a sample that favours the highest values as a whole.

This test concerns the target T1, MBP-FoxP3dN (Mus musculus, UniProt Q99JB6 188-423).
T1 sequence: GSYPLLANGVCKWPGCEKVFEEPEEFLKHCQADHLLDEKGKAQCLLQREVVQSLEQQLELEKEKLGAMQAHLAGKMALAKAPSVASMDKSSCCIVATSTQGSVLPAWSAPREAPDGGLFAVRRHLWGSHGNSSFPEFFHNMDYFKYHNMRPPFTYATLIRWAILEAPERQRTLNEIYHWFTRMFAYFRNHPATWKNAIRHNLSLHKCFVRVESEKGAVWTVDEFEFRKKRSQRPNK
Nature of the test: PD-seq (MBP pull-down with sequencing); 20 mM Tris-HCl pH 7.5, 100 mM NaCl, 1.5 mM MgCl2, 0.4 uM protein, 0.1 uM dsDNA library, 30 min, room temperature, amylose pull-down; high values mean tight binding. To be noted: protein: recombinant; tags: His6-MBP; chain copies: 2; dsDNA, one strand shown. In a few lines:
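Binding is the reads-per-million enrichment of pull-down relative to input, pooled across replicates. For this, 0.4 µM His6-MBP-tagged mouse FoxP3 or FoxP1 fragment lacking the N-terminus, made in E. coli, was incubated with 0.1 µM Klenow-filled double-stranded degenerate DNA library for 30 min at room temperature in Tris pH 7.5 buffer with NaCl and MgCl2. Complexes bound to amylose resin were washed three times before proteinase K released the DNA for PCR barcoding and Illumina sequencing.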
On to “GATGATTGTTCTCCCAGCTGATGAATTTTGATATTCGAGTAAACAAATTTTCCTAATCTTTCTGTTCAAGCGCCATCTAC”, for which the binding signal is 3.34 RPM ratio (pull-down/input).

Consider “GATGATTGTTCTCCCAGCTGATGAATTTCTAATTTCGAGTAAACAAATTTTCCTAATCTTTCTGTTCAAGCGCCATCTAC”, for which the binding signal is 0.301 RPM ratio (pull-down/input).

As for “GATGATTGTTCTCCCAGCTGATGAATTAACGGATTCGAGTAAACAAATTTTCCTAATCTTTCTGTTCAAGCGCCATCTAC”, the binding signal was 0.29 RPM ratio (pull-down/input).

Turning to “GATGATTGTTCTCCCAGCTGATGAATTGTAAGTGTCGAGTAAACAAATTTTCCTAATCTTTCTGTTCAAGCGCCATCTAC”, the binding signal was 0.84 RPM ratio (pull-down/input).

For the sequence “GATGATTGTTCTCCCAGCTGATGAATTTATGATATCGAGTAAACAAATTTTCCTAATCTTTCTGTTCAAGCGCCATCTAC”, the binding signal was 1.11 RPM ratio (pull-down/input).

As for “GATGATTGTTCTCCCAGCTGATGAATTGCCTTTTTCGAGTAAACAAATTTTCCTAATCTTTCTGTTCAAGCGCCATCTAC”, the binding signal is 1.02 RPM ratio (pull-down/input).

For “GATGATTGTTCTCCCAGCTGATGAATTGTAGCTCTCGAGTAAACAAATTTTCCTAATCTTTCTGTTCAAGCGCCATCTAC”, the binding signal was 0.791 RPM ratio (pull-down/input).

As to “GATGATTGTTCTCCCAGCTGATGAATTTGCTTTATCGAGTAAACAAATTTTCCTAATCTTTCTGTTCAAGCGCCATCTAC”, the binding signal was 3.94 RPM ratio (pull-down/input).

In the case of “GATGATTGTTCTCCCAGCTGATGAATTGCTGTTATCGAGTAAACAAATTTTCCTAATCTTTCTGTTCAAGCGCCATCTAC”, the binding signal is 2.06 RPM ratio (pull-down/input).

With “GATGATTGTTCTCCCAGCTGATGAATTGATAGATTCGAGTAAACAAATTTTCCTAATCTTTCTGTTCAAGCGCCATCTAC”, the binding signal was 0.495 RPM ratio (pull-down/input).

For “GATGATTGTTCTCCCAGCTGATGAATTATGCTTGTCGAGTAAACAAATTTTCCTAATCTTTCTGTTCAAGCGCCATCTAC”, the binding signal is 4.71 RPM ratio (pull-down/input).

Consider “GATGATTGTTCTCCCAGCTGATGAATTGAATGACTCGAGTAAACAAATTTTCCTAATCTTTCTGTTCAAGCGCCATCTAC”, for which the binding signal is 0.545 RPM ratio (pull-down/input).

Take “GATGATTGTTCTCCCAGCTGATGAATTCTTGTGTTCGAGTAAACAAATTTTCCTAATCTTTCTGTTCAAGCGCCATCTAC”: the binding signal was 0.821 RPM ratio (pull-down/input).

Consider “GATGATTGTTCTCCCAGCTGATGAATTCTGGTCGTCGAGTAAACAAATTTTCCTAATCTTTCTGTTCAAGCGCCATCTAC”, for which the binding signal was 0.464 RPM ratio (pull-down/input).

Take “GATGATTGTTCTCCCAGCTGATGAATTAGGTTGGTCGAGTAAACAAATTTTCCTAATCTTTCTGTTCAAGCGCCATCTAC”: the binding signal was 1.62 RPM ratio (pull-down/input).

Turning to “GATGATTGTTCTCCCAGCTGATGAATTCCAAATCTCGAGTAAACAAATTTTCCTAATCTTTCTGTTCAAGCGCCATCTAC”, the binding signal is 0.26 RPM ratio (pull-down/input).

Consider “GATGATTGTTCTCCCAGCTGATGAATTTGCGAATTCGAGTAAACAAATTTTCCTAATCTTTCTGTTCAAGCGCCATCTAC”, for which the binding signal was 1.18 RPM ratio (pull-down/input).

As to “GATGATTGTTCTCCCAGCTGATGAATTTCTGTAGTCGAGTAAACAAATTTTCCTAATCTTTCTGTTCAAGCGCCATCTAC”, the binding signal is 0.385 RPM ratio (pull-down/input).

With “GATGATTGTTCTCCCAGCTGATGAATTGCTAACTTCGAGTAAACAAATTTTCCTAATCTTTCTGTTCAAGCGCCATCTAC”, the binding signal is 0.723 RPM ratio (pull-down/input).

As to “GATGATTGTTCTCCCAGCTGATGAATTGGTAGCCTCGAGTAAACAAATTTTCCTAATCTTTCTGTTCAAGCGCCATCTAC”, the binding signal is 0.924 RPM ratio (pull-down/input).

With “GATGATTGTTCTCCCAGCTGATGAATTATTATGTTCGAGTAAACAAATTTTCCTAATCTTTCTGTTCAAGCGCCATCTAC”, the binding signal is 1.3 RPM ratio (pull-down/input).

Turning to “GATGATTGTTCTCCCAGCTGATGAATTTTGGGCATCGAGTAAACAAATTTTCCTAATCTTTCTGTTCAAGCGCCATCTAC”, the binding signal is 0.782 RPM ratio (pull-down/input).

On to “GATGATTGTTCTCCCAGCTGATGAATTTTGTGTGTCGAGTAAACAAATTTTCCTAATCTTTCTGTTCAAGCGCCATCTAC”, for which the binding signal was 5.59 RPM ratio (pull-down/input).

For the sequence “GATGATTGTTCTCCCAGCTGATGAATTCTGTTGGTCGAGTAAACAAATTTTCCTAATCTTTCTGTTCAAGCGCCATCTAC”, the binding signal was 5.56 RPM ratio (pull-down/input).

As for “GATGATTGTTCTCCCAGCTGATGAATTGGCGCATTCGAGTAAACAAATTTTCCTAATCTTTCTGTTCAAGCGCCATCTAC”, the binding signal is 6.97 RPM ratio (pull-down/input).

Turning to “GATGATTGTTCTCCCAGCTGATGAATTGTGCCACTCGAGTAAACAAATTTTCCTAATCTTTCTGTTCAAGCGCCATCTAC”, the binding signal is 6.84 RPM ratio (pull-down/input).

With “GATGATTGTTCTCCCAGCTGATGAATTTTATTGGTCGAGTAAACAAATTTTCCTAATCTTTCTGTTCAAGCGCCATCTAC”, the binding signal is 4.94 RPM ratio (pull-down/input).

As to “GATGATTGTTCTCCCAGCTGATGAATTTCAGCAATCGAGTAAACAAATTTTCCTAATCTTTCTGTTCAAGCGCCATCTAC”, the binding signal is 1.94 RPM ratio (pull-down/input).

For the sequence “GATGATTGTTCTCCCAGCTGATGAATTATCATCGTCGAGTAAACAAATTTTCCTAATCTTTCTGTTCAAGCGCCATCTAC”, the binding signal is 0.418 RPM ratio (pull-down/input).

Turning to “GATGATTGTTCTCCCAGCTGATGAATTCCCACGTTCGAGTAAACAAATTTTCCTAATCTTTCTGTTCAAGCGCCATCTAC”, the binding signal was 0.282 RPM ratio (pull-down/input).

For “GATGATTGTTCTCCCAGCTGATGAATTTTATTGCTCGAGTAAACAAATTTTCCTAATCTTTCTGTTCAAGCGCCATCTAC”, the binding signal was 2.06 RPM ratio (pull-down/input).

As to “GATGATTGTTCTCCCAGCTGATGAATTCCGCCATTCGAGTAAACAAATTTTCCTAATCTTTCTGTTCAAGCGCCATCTAC”, the binding signal is 5.49 RPM ratio (pull-down/input).

Regarding “GATGATTGTTCTCCCAGCTGATGAATTTCGGGCCTCGAGTAAACAAATTTTCCTAATCTTTCTGTTCAAGCGCCATCTAC”, the binding signal was 0.404 RPM ratio (pull-down/input).
